We go through 14 compounds from PubChem BioAssay.

The target of assay [1] is Nuclear receptor coactivator 3 (Homo sapiens) (UniProt Q9Y6Q9). In words: NCOA3 GAL4-fusion reporter inhibition – cell-based, luminescence, quadruplicate, confirmation (AID 588792;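 active = mean inhibition over 43.08%, the solvent-only control mean plus 3 SD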;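 also: 0% = DMSO treated cells and 100% = gossypol at 36 µM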). The following applies: HEK293 GAL4-SRC3 luciferase reporter, at 3.6 µM, stronger effect = higher value. In general terms: A reporter such as luciferase makes a cellular process visible.
Nuclear receptor coactivator 3 (Homo sapiens), sequence (Q9Y6Q9 whole entry, looked up, the tested form may be a part): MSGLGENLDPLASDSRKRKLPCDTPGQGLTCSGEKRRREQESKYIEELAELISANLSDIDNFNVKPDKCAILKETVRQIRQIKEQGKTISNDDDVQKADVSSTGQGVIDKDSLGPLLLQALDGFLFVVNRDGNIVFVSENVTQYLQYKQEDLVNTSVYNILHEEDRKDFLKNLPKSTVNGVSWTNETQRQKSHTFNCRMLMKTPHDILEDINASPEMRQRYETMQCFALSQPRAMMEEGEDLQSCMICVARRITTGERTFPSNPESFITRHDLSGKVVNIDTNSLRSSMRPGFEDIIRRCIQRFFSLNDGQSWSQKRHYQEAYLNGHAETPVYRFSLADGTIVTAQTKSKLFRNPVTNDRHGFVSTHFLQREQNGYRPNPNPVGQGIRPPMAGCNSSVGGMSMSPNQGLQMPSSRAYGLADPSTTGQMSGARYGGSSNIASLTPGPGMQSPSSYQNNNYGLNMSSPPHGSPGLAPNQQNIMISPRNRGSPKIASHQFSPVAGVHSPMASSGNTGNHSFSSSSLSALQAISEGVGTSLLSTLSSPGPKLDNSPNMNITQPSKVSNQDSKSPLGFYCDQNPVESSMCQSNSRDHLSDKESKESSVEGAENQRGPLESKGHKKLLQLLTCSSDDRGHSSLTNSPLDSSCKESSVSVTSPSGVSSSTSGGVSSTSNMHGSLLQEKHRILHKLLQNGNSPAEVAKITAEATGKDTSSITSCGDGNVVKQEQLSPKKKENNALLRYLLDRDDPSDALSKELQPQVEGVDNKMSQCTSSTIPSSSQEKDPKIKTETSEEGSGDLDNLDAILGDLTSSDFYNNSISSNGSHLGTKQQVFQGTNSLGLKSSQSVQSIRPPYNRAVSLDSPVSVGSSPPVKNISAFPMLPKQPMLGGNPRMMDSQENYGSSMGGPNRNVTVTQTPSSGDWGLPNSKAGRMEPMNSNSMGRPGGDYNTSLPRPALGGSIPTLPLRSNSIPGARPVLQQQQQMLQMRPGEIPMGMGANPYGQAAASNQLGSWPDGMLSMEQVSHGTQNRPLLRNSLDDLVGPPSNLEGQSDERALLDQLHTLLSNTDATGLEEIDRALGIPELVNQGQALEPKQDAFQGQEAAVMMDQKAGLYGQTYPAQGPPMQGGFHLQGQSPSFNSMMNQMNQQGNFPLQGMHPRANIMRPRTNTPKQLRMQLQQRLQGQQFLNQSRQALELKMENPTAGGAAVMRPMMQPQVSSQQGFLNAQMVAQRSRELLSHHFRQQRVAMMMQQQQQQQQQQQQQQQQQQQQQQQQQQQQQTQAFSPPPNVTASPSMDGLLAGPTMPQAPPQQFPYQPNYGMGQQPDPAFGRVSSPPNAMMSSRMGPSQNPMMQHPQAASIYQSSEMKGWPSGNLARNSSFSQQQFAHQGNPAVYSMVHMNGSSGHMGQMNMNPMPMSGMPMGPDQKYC
For assay [2], the system named is transactivating tegument protein VP16 (Human herpesvirus 1), Gal4-VP16 luciferase reporter. In words: repression of VP16-driven luciferase reporter – cell-based, luminescence, high throughput, counter-screen for SRC3 inhibitor project (AID 588794; in the data active = inhibition above about 30%). The following applies: mammalian cells, at 3.6 µM, stronger effect = higher value.
The target in assay [3] is Nuclear receptor coactivator 1 (Homo sapiens) (UniProt Q15788). As to the kind of experiment: NCOA1 GAL4-fusion reporter inhibition – cell-based, luminescence, quadruplicate, confirmation (AID 588820;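 active = mean inhibition above 46.68%, the untreated control wells mean plus 3 SD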;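 also: 0% = DMSO wells and 100% = gossypol 36 µM treated wells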). Particulars: HEK293 GAL4-SRC1 luciferase reporter, at 3.6 µM, stronger effect = higher value.
Nuclear receptor coactivator 1 (Homo sapiens), sequence (Q15788 whole entry, looked up, the tested form may be a part): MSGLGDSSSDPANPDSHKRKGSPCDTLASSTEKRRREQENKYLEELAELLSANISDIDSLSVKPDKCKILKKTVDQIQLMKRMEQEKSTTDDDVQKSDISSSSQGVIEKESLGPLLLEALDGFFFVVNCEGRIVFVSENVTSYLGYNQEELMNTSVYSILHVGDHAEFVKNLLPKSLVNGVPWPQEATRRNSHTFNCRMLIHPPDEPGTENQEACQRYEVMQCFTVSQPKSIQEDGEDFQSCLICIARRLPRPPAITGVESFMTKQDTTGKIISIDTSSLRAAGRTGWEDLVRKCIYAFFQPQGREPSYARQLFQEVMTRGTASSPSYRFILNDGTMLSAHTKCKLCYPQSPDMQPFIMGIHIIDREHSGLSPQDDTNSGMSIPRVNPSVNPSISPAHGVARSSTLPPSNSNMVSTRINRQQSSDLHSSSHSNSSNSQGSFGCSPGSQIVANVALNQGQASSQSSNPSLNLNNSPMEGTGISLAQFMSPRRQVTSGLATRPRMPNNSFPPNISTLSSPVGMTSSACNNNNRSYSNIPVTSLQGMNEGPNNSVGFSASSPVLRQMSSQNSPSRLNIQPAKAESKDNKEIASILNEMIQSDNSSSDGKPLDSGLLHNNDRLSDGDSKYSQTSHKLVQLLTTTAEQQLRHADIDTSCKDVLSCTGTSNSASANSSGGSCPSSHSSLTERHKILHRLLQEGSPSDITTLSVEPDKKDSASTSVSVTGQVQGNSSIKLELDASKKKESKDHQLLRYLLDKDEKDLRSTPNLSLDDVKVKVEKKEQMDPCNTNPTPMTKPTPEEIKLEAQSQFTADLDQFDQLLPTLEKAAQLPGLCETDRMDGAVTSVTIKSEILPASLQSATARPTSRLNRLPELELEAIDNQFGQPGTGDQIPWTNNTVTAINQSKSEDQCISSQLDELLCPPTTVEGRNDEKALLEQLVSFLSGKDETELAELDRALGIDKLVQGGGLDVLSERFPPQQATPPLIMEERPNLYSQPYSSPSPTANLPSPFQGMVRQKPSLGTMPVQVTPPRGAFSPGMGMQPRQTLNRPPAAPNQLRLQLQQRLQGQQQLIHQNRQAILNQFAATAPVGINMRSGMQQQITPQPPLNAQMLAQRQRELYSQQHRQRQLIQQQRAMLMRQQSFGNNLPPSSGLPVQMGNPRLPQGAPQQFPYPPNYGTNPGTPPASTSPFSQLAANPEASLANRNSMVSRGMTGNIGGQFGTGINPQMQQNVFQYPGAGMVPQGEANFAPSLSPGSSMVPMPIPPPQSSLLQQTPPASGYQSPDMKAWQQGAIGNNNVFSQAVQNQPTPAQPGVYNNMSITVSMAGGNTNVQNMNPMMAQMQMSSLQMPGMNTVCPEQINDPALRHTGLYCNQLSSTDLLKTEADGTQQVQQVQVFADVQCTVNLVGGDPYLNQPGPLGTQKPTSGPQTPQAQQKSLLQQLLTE
Assay [4] can be described thus: repression of VP16-driven luciferase reporter – cell-based, luminescence, high throughput, counter-screen for SRC1 inhibitor project (AID 588824). The following applies: cell-based VP16 transactivation luciferase luminescence; at 3.6 µM; stronger effect = higher value.
A short description of assay [5]: StAR promoter reporter inhibitors, counter-screen for LRH-1 inverse agonist project, cell-based, luminescence, high throughput (AID 651611; in the data active = inhibition above about 28%). The following applies: StAR promoter luciferase reporter counterscreen, at 3.6 µM, stronger effect = higher value. (A counterscreen serves to expose hits that act by an unwanted route or on another target.)
For assay [6], the target named is Nuclear receptor subfamily 5 group A member 2 (Homo sapiens) (UniProt O00482). As to the kind of experiment: NR5A2 activity suppression in reporter cells – cell-based, luminescence, confirmation (AID 651613; in the data active = inhibition above about 42%;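 also: HEK293T cells co-transfected with LRH-1 and StAR promoter luciferase reporter; 0% = vehicle wells and 100% = parental cells lacking receptor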). Particulars: cell-based LRH-1 luciferase reporter, inverse agonism; at 3.6 µM; stronger effect = higher value.
The target in assay [7] is Steroidogenic factor 1 (Homo sapiens) (UniProt Q13285). As to the kind of experiment: inverse agonism at SF1 nuclear receptor – cell-based, luminescence, high throughput, counter-screen for LRH-1 inverse agonist project (AID 651614; in the data active = inhibition above about 44%;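 also: cells cotransfected with StAR promoter reporter and SF1 expression vector; 0% = vehicle on cells with receptor and 100% = vehicle on cells lacking receptor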). The following applies: cell-based SF1 luciferase reporter, at 3.6 µM, stronger effect = higher value.
Steroidogenic factor 1 (Homo sapiens), sequence (Q13285 whole entry, looked up, the tested form may be a part): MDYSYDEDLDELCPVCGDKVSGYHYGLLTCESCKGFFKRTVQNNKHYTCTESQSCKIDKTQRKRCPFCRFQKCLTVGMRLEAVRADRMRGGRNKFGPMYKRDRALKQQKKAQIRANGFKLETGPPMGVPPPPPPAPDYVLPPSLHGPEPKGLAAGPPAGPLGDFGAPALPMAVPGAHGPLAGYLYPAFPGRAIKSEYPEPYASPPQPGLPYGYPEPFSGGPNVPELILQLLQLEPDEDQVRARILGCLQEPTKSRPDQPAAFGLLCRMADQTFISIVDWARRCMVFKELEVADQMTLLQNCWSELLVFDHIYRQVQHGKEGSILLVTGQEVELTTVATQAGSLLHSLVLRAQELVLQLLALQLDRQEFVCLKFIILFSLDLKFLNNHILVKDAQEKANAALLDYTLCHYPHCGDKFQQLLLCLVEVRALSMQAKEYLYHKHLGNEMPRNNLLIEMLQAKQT
A short description of assay [8]: compounds suppressing VP16-driven luciferase signal – cell-based, luminescence, high throughput, counter-screen for LRH-1 inverse agonist project (AID 651615; in the data active = inhibition above about 33%). Particulars: Gal4-VP16 luciferase reporter cells, at 3.6 µM, stronger effect = higher value.
Assay [9] concerns transactivating tegument protein VP16 (Human herpesvirus 1). In words: compounds suppressing VP16-driven luciferase signal – cell-based, luminescence, single concentration, counter-screen for SRC2 inhibitor project (AID 652007; in the data active = inhibition above about 36%). The following applies: cell-based VP16 transactivation luciferase reporter, at 8.9 µM, stronger effect = higher value.
In assay [10] the target is Nuclear receptor coactivator 2 (Homo sapiens) (UniProt Q15596). As to the kind of experiment: inhibition of GAL4-SRC2 driven luciferase expression – cell-based, luminescence, HEK293, triplicate, confirmation (AID 652008;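 active = mean inhibition above 46.5%, the solvent-only control mean plus 3 SD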;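 also: 0% = DMSO-treated cells and 100% = Gossypol at 36 µM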). Particulars: HEK293 GAL4-SRC2 luciferase reporter, at 8.9 µM, stronger effect = higher value.
Nuclear receptor coactivator 2 (Homo sapiens), sequence (Q15596 whole entry, looked up, the tested form may be a part): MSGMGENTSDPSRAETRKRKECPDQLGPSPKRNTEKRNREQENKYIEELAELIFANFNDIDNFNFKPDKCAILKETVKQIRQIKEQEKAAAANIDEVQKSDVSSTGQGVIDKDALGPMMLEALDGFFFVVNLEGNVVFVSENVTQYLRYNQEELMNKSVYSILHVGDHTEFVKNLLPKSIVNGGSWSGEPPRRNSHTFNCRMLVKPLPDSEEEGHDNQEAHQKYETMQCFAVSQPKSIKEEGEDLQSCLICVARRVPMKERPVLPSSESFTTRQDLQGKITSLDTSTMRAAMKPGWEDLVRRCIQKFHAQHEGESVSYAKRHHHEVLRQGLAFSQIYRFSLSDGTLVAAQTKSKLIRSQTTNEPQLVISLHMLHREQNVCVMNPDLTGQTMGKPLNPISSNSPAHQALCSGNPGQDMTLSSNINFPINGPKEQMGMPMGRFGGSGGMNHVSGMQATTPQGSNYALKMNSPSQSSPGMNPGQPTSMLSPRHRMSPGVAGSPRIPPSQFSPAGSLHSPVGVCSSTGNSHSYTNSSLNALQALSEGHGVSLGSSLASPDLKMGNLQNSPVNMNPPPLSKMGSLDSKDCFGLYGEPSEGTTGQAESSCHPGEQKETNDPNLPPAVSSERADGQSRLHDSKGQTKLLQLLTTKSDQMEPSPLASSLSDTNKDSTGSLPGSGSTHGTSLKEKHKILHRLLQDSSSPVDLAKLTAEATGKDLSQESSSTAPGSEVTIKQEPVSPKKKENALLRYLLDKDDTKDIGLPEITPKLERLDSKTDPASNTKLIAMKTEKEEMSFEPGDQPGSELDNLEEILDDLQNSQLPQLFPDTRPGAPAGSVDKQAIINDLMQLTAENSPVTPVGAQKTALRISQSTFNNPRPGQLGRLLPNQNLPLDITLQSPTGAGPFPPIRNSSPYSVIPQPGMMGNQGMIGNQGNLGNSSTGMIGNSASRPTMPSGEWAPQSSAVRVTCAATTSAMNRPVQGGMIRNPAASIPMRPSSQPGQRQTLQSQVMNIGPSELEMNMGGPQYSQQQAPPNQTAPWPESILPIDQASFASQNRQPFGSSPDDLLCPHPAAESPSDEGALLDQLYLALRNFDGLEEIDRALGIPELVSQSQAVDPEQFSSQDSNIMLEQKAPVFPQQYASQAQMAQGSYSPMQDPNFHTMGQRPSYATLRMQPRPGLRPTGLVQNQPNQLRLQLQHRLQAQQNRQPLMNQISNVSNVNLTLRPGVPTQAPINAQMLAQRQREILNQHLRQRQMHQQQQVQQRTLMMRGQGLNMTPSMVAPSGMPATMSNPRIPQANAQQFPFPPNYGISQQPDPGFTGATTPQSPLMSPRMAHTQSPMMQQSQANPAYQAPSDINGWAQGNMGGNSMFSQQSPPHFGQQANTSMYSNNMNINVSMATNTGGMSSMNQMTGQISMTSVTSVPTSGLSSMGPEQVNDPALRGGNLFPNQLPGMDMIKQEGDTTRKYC

Each structure is given as a SMILES string. Several values for one entry are separate records, joined by “and”; a condition that tells them apart may be missing. Equal entries are not always repeated. A number with no mark means an inactive call. Activity calls are given as the source filed them. Rule as the data show it, unless noted: active = inhibition above about 25%; inactive = the rest.

In the case of `COc1ccc(-n2ncc3c(N(C)C4CCCCC4)ncnc32)cc1`, the inhibition in [1] is 63.9% (active); in assay [2] it was 53.6% (active); in [3], 37.6%; in assay [4] it was 40.1% (active); in assay [5] it was 30% (active); in [6], -23.3%. In addition, the inhibition in assay [7] was 28.6%; in [8] it was 20.2%; in assay [9] it was 42.7% (active); in [10], 80.3% (active).
In the case of `CCOC(=O)c1ccc(NC(=O)c2ccc(C)c(S(=O)(=O)N3CCOCC3)c2)cc1`, the inhibition in assay [1] was 31.4%; in [2], 47.9% (active); in assay [3] it was 3.47%; in assay [4], 54.1% (active); in assay [5], 65.1% (active); in [6], 50.5% (active). Also, the inhibition in assay [7] was 66.5% (active); in [8], 66% (active); in [9] it was 47.4% (active); in assay [10] it was 33.8%.
Turning to `CC(=O)OC[C@]12CC[C@H]3[C@@](C)(CC[C@H]4C(C)(C)CCC[C@]34C)[C@@H]1CC(C1=CC(=O)OC1O)O2` (stereo not given in full), the inhibition is 93.2% (active) in assay [1]; 90% (active) in assay [2]; -93.3% in [3]; 90.8% (active) in assay [4]; 92.7% (active) in assay [5]; 110% (active) in assay [6]. Moreover, the inhibition in [7] is 97.1% (active); in assay [8], 95% (active); in assay [9] it was 96% (active); in assay [10] it was 93.4% (active).
Regarding `O=C(COc1ccc(Cl)cc1Cl)Nc1ccccn1`, the inhibition in [1] was 56.2% (active); in assay [2] it was 53.6% (active); in assay [3], 32.1%; in assay [4], 48.2% (active); in [5] it was 46.9% (active); in [6] it was 27.2%. The inhibition in assay [7] was 60.6% (active); in [8] it was 32.3% (active); in assay [9], 67.4% (active); in assay [10], 85.2% (active).
`Cc1cc(C(=O)COC(=O)c2ccccc2O)c(C)n1Cc1cccs1`: the inhibition in assay [1] was 85.3% (active); in assay [2], 84.9% (active); in [3] it was 71.1% (active); in [4], 74.4% (active); in assay [5], 85% (active); in assay [6], 59% (active). Besides, the inhibition was 80.2% (active) in assay [7], 73.6% (active) in [8], 81% (active) in assay [9] and 92.7% (active) in [10].
On to `O=C(OCCC12CC3CC(CC(C3)C1)C2)c1ccc(NCc2cc(O)ccc2O)cc1`, for which the inhibition in [1] was 88.1% (active); in [2], 25.4%; in assay [3] it was 11.1%; in [4], 57.7% (active); in [5], 72.6% (active); in [6], 80.7% (active). Besides, the inhibition is 75.3% (active) in assay [7], 83.8% (active) in [8], 97.1% (active) in assay [9] and 98.4% (active) in assay [10].
Take `O=C(CSc1nnc(-c2cccnc2)s1)Nc1ccnc2ccccc12`: the inhibition in [1] was 32.3%; in assay [2] it was 46.7% (active); in [3], -3.87%; in assay [4], 51.2% (active); in assay [5], 21%; in assay [6], 57% (active). Also, the inhibition is 56.1% (active) in [7], 55.6% (active) in [8], 23.7% in assay [9] and 35% in [10].
Take `CC(C)(C)c1ccc(-c2noc(CCC(N)=O)n2)cc1`: the inhibition was 65.2% (active) in [1]; 51.9% (active) in assay [2]; 59.7% (active) in [3]; 56.7% (active) in assay [4]; 58.9% (active) in assay [5]; 70% (active) in assay [6]. The inhibition was 60.8% (active) in [7], 58.4% (active) in assay [8], 83.6% (active) in assay [9] and 94.2% (active) in assay [10].
Take `O=C(NN=Cc1c(O)ccc2ccccc12)c1ccncc1`: the inhibition in assay [1] was 77% (active); in assay [2] it was 70.6% (active); in assay [3], 65.6% (active); in [4], 65.3% (active); in assay [5], 87.4% (active); in assay [6], 104% (active). In addition, the inhibition was 89.8% (active) in [7], 77.4% (active) in assay [8], -16.9% in assay [9] and 38% in assay [10].
As for `Nc1cc2ccncc2c2ccccc12`, the inhibition in assay [1] is 72% (active); in [2] it was 51.6% (active); in assay [3], 68.9% (active); in [4], 47.8% (active); in [5], 8.54%; in assay [6], 75.6% (active). Moreover, the inhibition in [7] was 63.2% (active); in assay [8], 72.3% (active); in assay [9] it was 22.2%; in [10], 43.4%.
On to `CC(C)(C)c1ccc(C(=O)O/N=C(\N)c2ccccn2)cc1`, for which the inhibition in assay [1] was 85.4% (active); in assay [2], 77.2% (active); in assay [3], 64.9% (active); in assay [4], 67.5% (active); in assay [5], 61.1% (active); in [6], 45.8% (active). The inhibition in assay [7] was 58.5% (active); in assay [8], 62.5% (active); in assay [9] it was 83.1% (active); in [10], 94.4% (active).
In the case of `CCCC(=O)Nc1ccc(C(=O)N/N=C/c2ccc([N+](=O)[O-])o2)cc1`, the inhibition in assay [1] is 88.8% (active); in assay [2], 69.5% (active); in [3] it was 74.8% (active); in [4] it was 66.5% (active); in [5], 86.9% (active); in assay [6], 102% (active). In addition, the inhibition was 95.1% (active) in assay [7], 80.5% (active) in [8], 23.3% in assay [9] and 53.8% (active) in assay [10].
As to `CC1CCC(C(C)C)C(OC(=O)Cn2c(-c3ccccc3)[n+](C)c3ccccc32)C1` (stereo not given), the inhibition in assay [1] is 74.8% (active) and 54.2% (active); in assay [2], 76.2% (active) and 68% (active); in [3], 55.1% (active) and 49.6% (active); in assay [4], 75.8% (active) and 65.7% (active); in assay [5], 54% (active); in assay [6], 108% (active). Besides, the inhibition in [7] was 83.8% (active); in assay [8], 94.5% (active); in [9], 49.1% (active); in assay [10], 30.4%.
Consider `CC1=C(C(=O)OCc2ccc3c(c2)OCO3)C(c2ccc(F)cc2)NC(=O)N1` (stereo not given), for which the inhibition was 77.2% (active) in [1]; 66.2% (active) in assay [2]; 70.7% (active) in assay [3]; 67.6% (active) in assay [4]; 49.1% (active) in [5]; 71.3% (active) in [6]. The inhibition in assay [7] is 62.8% (active); in [8] it was 85.2% (active); in assay [9] it was 16.1%; in assay [10] it was 58.7% (active).

For orientation: inhibition means the change of the read-out against control, counted positive when it falls.
